SW480 rerep = inducers of DNA re-replication in SW480 colon cancer cells; SW480 DNA re-replication, Hoechst DNA content imaging, 48 h; Potency, µM (titrated, usually from 46.1 µM), actives largely listed as activators; actives 1.8% (n = 340,000); AID 624297; further: nearly all actives have a fitted effect of over 55% in size
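Readout is total intensity of Hoechst-stained nuclei, excited at 405 nm and collected at 500-530 nm. Compound treatment lasted 48 hr at 37 C in 5% CO2 before staining.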
KB-V1 MDR tox = kills drug-selected multidrug resistant KB-V1 cells | KB-V1 MDR cells viability, CellTiter-Glo, 72 h | Potency, µM (doses to about 46.1 µM), most hits filed as cytotoxic | AID 1347076 | actives 3.4% (n = 400,000); further: nearly all actives have a fitted effect of over 60% in size
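Potencies derive from concentration-effect curves fitted to normalized luminescence (CellTiter-Glo) of KB-V1 cells treated for 72 h at 37 degrees C in phenol-red-free DMEM containing 10% FBS.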
KB-3-1 cytotox = KB-3-1 parental cell cytotoxicity. KB-3-1 viability, CellTiter-Glo ATP luminescence, 72 h. Potency, µM (doses to about 46.1 µM), actives largely listed as cytotoxic. actives 1.4% (n = 400,000); further: nearly all actives have a fitted effect of over 60% in size
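Here the drug-naive KB-3-1 line serves as comparator for MDR sub-line selectivity; cells received compound titrations, 72 h at 37 °C, then CellTiter-Glo readout.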
MCF10A rereplic = DNA re-replication induction in MCF 10a cells; MCF 10A DNA re-replication, Hoechst nuclear intensity, 48 h; Potency, µM (highest dose often 46.1 µM), most hits filed as activators; actives 2.9% (n = 350,000); further: nearly all actives have a fitted effect of over 50% in size
IL-1B inflam inh = inflammasome signaling inhibition, IL-1 beta readout; THP-1 LPS/ATP IL-1B secretion, AlphaLISA, 16 h; stronger effect = lower value; activity change, % at 57.5 µM; actives 4.7% (n = 360,000); AID 743279; in the data active means activity change below about -50%; inconclusive means mostly about -30% to -49%
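THP-1 cells pretreated 1 hr with compounds (up to 57.5 uM final), then stimulated with LPS (250 ng/mL final) plus ATP (1.25 mM final); secreted IL-1B measured by AlphaLISA after 16 hr, decreased signal indicating inhibition.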
Each line names hits and unclear results; the compound was inactive in the other large screens. An excerpt weighted towards active compounds, which were near 9.9% of everything screened. Unless noted, the call rests on the fitted dose curve; in most records, active means well fitted curve in the direction sought with a large enough effect; inconclusive means small, poorly fitted or top-dose-only effect, or another doubt; inactive means no such curve, though single readings can be large; an effect the other way counts as inactive or inconclusive.

O=C(Nc1ccncc1)Nc1ccc(Cl)cc1Cl	none (no result: IL-1B inflam inh)
CC(C)NC(=O)c1cc(C2CCCCN2S(=O)(=O)c2ccccc2)on1 (stereo not drawn)	none (no result: SW480 rerep, MCF10A rereplic)
N#C/C(=C\c1c(Oc2ccccc2F)nc2ccccn2c1=O)C(=O)NC1CCS(=O)(=O)C1 (stereo not drawn)	SW480 rerep inconclusive, MCF10A rereplic 16µM, IL-1B inflam inh inconclusive
Cc1ccc2[nH]c3c(N4CCN(Cc5ccccc5)CC4)ncnc3c2c1	SW480 rerep inconclusive, KB-V1 MDR tox 12µM, KB-3-1 cytotox inconclusive, MCF10A rereplic inconclusive, IL-1B inflam inh inconclusive
COc1ccc(CN2CCN(S(=O)(=O)c3ccc(NC(C)=O)cc3)CC2)cc1OC	KB-V1 MDR tox 21µM, MCF10A rereplic inconclusive, IL-1B inflam inh inconclusive
CCOC(=O)C1(Cc2ccc(Cl)cc2)CCN(C(=O)CCc2ccncc2)CC1	SW480 rerep inconclusive, KB-V1 MDR tox 4.1µM, IL-1B inflam inh inconclusive
Cc1cc(C)n(CC(=O)NNC(=O)COc2ccc(Br)cc2F)n1	none
OC[C@@H]1[C@@H](c2ccc(Cl)cc2)C(c2cccc(Cl)c2)=NN1c1ccccc1	SW480 rerep 2.3µM, KB-V1 MDR tox inconclusive, MCF10A rereplic inconclusive, IL-1B inflam inh inconclusive
CC(C)(C)OC(=O)NN1CC(=O)N2[C@@H](Cc3c([nH]c4ccccc34)C2(C)C)C1=O	none
COC(=O)N/N=C\c1c(C)nn(-c2ccccc2)c1Cl	SW480 rerep inconclusive
O=C1C(C2=C(O)c3ccccc3C2=O)=Nc2ccccc21	SW480 rerep inconclusive, KB-V1 MDR tox 7.3µM, KB-3-1 cytotox inconclusive, MCF10A rereplic 23µM, IL-1B inflam inh -93
O=C(O)Cn1nnc(-c2ccc(OCc3ccccc3)cc2)n1	none
Cc1ccc(Cl)cc1N1CCN(C(=O)CSc2ccsc2[N+](=O)[O-])CC1	KB-V1 MDR tox 5.2µM, MCF10A rereplic inconclusive
CC(=O)Nc1cccc(-c2csc(Nc3cc(C)ccn3)n2)c1	KB-V1 MDR tox 23.1µM, IL-1B inflam inh -96.1
Cc1nc(-c2cccnc2)sc1C(=O)Nc1ccc(F)cc1F	none
CN(CC(=O)Nc1ccc(F)c(F)c1F)C(=O)C1CCCC1	none
COc1cccc(CNC(=O)COC(=O)c2c(NC(C)=O)sc(C)c2C)c1	SW480 rerep 16µM, KB-V1 MDR tox inconclusive
FC(F)(F)c1nnc2c(Sc3ccccn3)nc3ccccc3n12	SW480 rerep inconclusive, KB-V1 MDR tox inconclusive, KB-3-1 cytotox inconclusive, MCF10A rereplic inconclusive, IL-1B inflam inh -66
O=C(c1nc(-c2ccc(Cl)cc2)n2c1CCCCC2)N1CCN(c2ccccc2)CC1	none (no result: SW480 rerep, MCF10A rereplic, IL-1B inflam inh)
CCCN(CC(=O)Nc1cc(Cl)ccc1Cl)C(=O)c1ccc(N2CCCC2=O)cc1	KB-V1 MDR tox 7.31µM, KB-3-1 cytotox inconclusive
COc1cc2c(=O)c(S(=O)(=O)c3ccccc3)cn(CC(=O)Nc3ccccc3C)c2cc1OC	KB-V1 MDR tox inconclusive (no result: SW480 rerep, MCF10A rereplic, IL-1B inflam inh)
O=C(CN1C(=O)NC2(CCCCCC2)C1=O)NCCc1ccc(F)cc1	none
c1ccc(-c2nc(N3CCCCCC3)c3ccccc3n2)nc1	KB-V1 MDR tox inconclusive, KB-3-1 cytotox 3.7µM, MCF10A rereplic inconclusive, IL-1B inflam inh -84
O=C(/C=C/c1ccccc1)N1CCN(c2cccc(Cl)n2)CC1	KB-V1 MDR tox 18µM
O=C1NC(c2cccc3ccccc23)Nc2ccc(Cl)cc21 (stereo not drawn)	SW480 rerep 0.73µM, KB-V1 MDR tox 0.23µM, KB-3-1 cytotox 0.18µM, MCF10A rereplic inconclusive
O=C(Nc1nc(-c2ccccc2)cs1)c1ccc(N2CCOCC2)c([N+](=O)[O-])c1	KB-V1 MDR tox 1.8µM, KB-3-1 cytotox inconclusive, MCF10A rereplic inconclusive, IL-1B inflam inh inconclusive
COc1ccc(CCNc2ncnc3cc(OC)c(OC)cc23)cc1OC	SW480 rerep inconclusive, KB-V1 MDR tox 21µM, IL-1B inflam inh -73
NC(=O)c1cc2cc(Cc3ccccc3Cl)ccc2oc1=O	SW480 rerep inconclusive, MCF10A rereplic inconclusive
COc1ccc(C(=O)c2sc(Nc3ccccc3)nc2N)cc1OC	SW480 rerep inconclusive, KB-V1 MDR tox 15µM, KB-3-1 cytotox inconclusive, MCF10A rereplic inconclusive, IL-1B inflam inh -98
Cc1ccc(CNC(=O)c2ccc3c(=O)c(O)c(-c4ccc(C)cc4)[nH]c3c2)cc1	SW480 rerep inconclusive, KB-V1 MDR tox inconclusive, KB-3-1 cytotox 4.6µM, MCF10A rereplic inconclusive
Cc1sc2ncnc(NCC(c3ccco3)N(C)C)c2c1C (stereo not drawn)	KB-V1 MDR tox 18µM
COc1ccc2[nH]c3c(=O)n(N)c(C)nc3c2c1	none (no result: SW480 rerep)
COc1cc(/C=C/C(=O)OCC(=O)Nc2ccccc2Sc2ccc(Cl)cc2)ccc1O	KB-V1 MDR tox inconclusive, MCF10A rereplic 21µM, IL-1B inflam inh inconclusive
Cc1cc(C)c(S(=O)(=O)Nc2ccc(-c3ccc(N4CCCCCC4)nn3)cc2)c(C)c1	KB-V1 MDR tox inconclusive (no result: SW480 rerep, MCF10A rereplic, IL-1B inflam inh)
CC(=O)NC(Nc1c(C)n(C)n(-c2ccccc2)c1=O)C(Cl)(Cl)Cl (stereo not drawn)	none
COc1ccc2c(c1)cc1c(=O)n(CC(=O)NC3CCCCC3)nc(C)n12	none (no result: SW480 rerep, MCF10A rereplic, IL-1B inflam inh)
COc1ccc(C2N=C(Nc3nc4ccccc4o3)NC3=C2C(=O)CC(C)(C)C3)cc1 (stereo not drawn)	KB-3-1 cytotox inconclusive (no result: SW480 rerep, MCF10A rereplic, IL-1B inflam inh)
COc1nc(Nc2ccccc2)nc(OC)n1	SW480 rerep inconclusive, KB-V1 MDR tox 8.2µM, KB-3-1 cytotox inconclusive, MCF10A rereplic inconclusive
Cc1cccc2cc(CN(Cc3cccs3)Cc3nnnn3Cc3ccccc3)c(=O)[nH]c12	IL-1B inflam inh -50
CCN1CC=C2C(C1)C(c1ccc(Cl)s1)C(C#N)=C(N)C2(C#N)C#N (stereo not drawn)	KB-V1 MDR tox 14.6µM
O=C(NCC(c1ccco1)N1CCN(c2ccccc2F)CC1)C(=O)NC1CC1 (stereo not drawn)	KB-V1 MDR tox inconclusive, MCF10A rereplic inconclusive
CC(C)C[C@@]12C(=O)N(c3cccc(F)c3)C(=O)N1[C@H](c1ccc(Cl)cc1)[C@@H]1C(=O)N(C3CCCCC3)C(=O)[C@@H]12	none
CC1(C)c2[nH]c3ccccc3c2C[C@H]2C(=O)N(Cc3ccccc3)C(=O)N21	MCF10A rereplic inconclusive (no result: IL-1B inflam inh)
Cc1ccc2[nH]c(=O)c(CN(Cc3ccco3)Cc3nnnn3Cc3ccccc3)cc2c1	none (no result: SW480 rerep, MCF10A rereplic, IL-1B inflam inh)
Cc1cc(C)c(C)c(S(=O)(=O)N2CCC(C(=O)N(C)Cc3nc4ccccc4c(=O)[nH]3)CC2)c1C	KB-V1 MDR tox 23µM
CC(=O)C1=CCC(c2ccc(C)o2)N(S(=O)(=O)c2ccc(C)cc2)C1 (stereo not drawn)	none (no result: SW480 rerep, MCF10A rereplic)
O=C(c1ccc(F)cc1)N1CCN=C1c1ccccc1	SW480 rerep 13µM, MCF10A rereplic inconclusive
COc1ccc(CCC(=O)NCC23CC4CC(CC(C4)C2)C3)cc1	none
Cc1nccn1CCCNC(=O)CC1C(=O)NCCN1Cc1ccc(F)cc1Cl (stereo not drawn)	none
CC(C)=CCNc1ncnc2c1c(C#N)cn2C1OC(CO)C(O)C1O (stereo not drawn)	SW480 rerep inconclusive, KB-V1 MDR tox inconclusive, KB-3-1 cytotox inconclusive, MCF10A rereplic 15µM
Cc1ccc2nc(NC(=O)CN(C)S(=O)(=O)c3cccc4nsnc34)sc2c1	SW480 rerep 2.31µM, KB-V1 MDR tox inconclusive, KB-3-1 cytotox inconclusive, MCF10A rereplic inconclusive
